This is an account of results in PubChem BioAssay AID1159580 (chemical genetic matrix, 2015).

The campaign covered roughly 5,500 compounds. About 2,000 (36%) were called active. Another 18% or so got no clear call; they are omitted. This is one part of the list. A number with no mark means an inactive call. Cut-off read from the data, not from the text of the source: active = normalized growth mostly below about 0.91 (no sharp cut-off); inconclusive = no clear call, values can overlap the other calls; inactive = mostly above about 0.92.

This assay in a line: chemical genetic growth profiling, strain panel (AID 1159580).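 Note: tested at 20 µM; growth read once vehicle control cultures reached saturation at 30 °C; 1 = growth at the plate median or of vehicle wells; lower values mean less growth of the strain.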 To be noted: growth OD.
[1] abbreviates: S. cerevisiae deletion strains, locus YHR030C, strain SLT2, hits give low values.

With `CC(Oc1ccc(Cl)cc1Cl)C(=O)O` (stereo not given), the normalized growth is 0.968 under setting [1]; 0.964 (S. cerevisiae deletion strains, locus YHR079C, strain IRE1, hits give low values); 0.961 (S. cerevisiae deletion strains, locus YJL095W, strain BCK1, hits give low values); 0.898 (S. cerevisiae deletion strains, locus YJR066W, strain TOR1, hits give low values); 0.968 (S. cerevisiae deletion strains, locus YLR113W, strain HOG1, hits give low values); 0.896 (S. cerevisiae deletion strains, locus YNL183C, strain NPR1, hits give low values). Besides, the normalized growth reads like this: (S. cerevisiae deletion strains, locus YOR231W, strain MKK1, hits give low values) 0.965; (S. cerevisiae deletion strains, locus YPL256C, strain CLN2, hits give low values) 0.955.

Turning to `O=C(Oc1ccc(Cl)cc1Cl)c1c(Cl)cccc1Cl`, the normalized growth reads like this: (S. cerevisiae deletion strains, locus YAL013W, strain DEP1, hits give low values) 0.946; (S. cerevisiae deletion strains, locus YBR229C, strain ROT2, hits give low values) 0.981; (S. cerevisiae deletion strains, locus YDL101C, strain DUN1, hits give low values) 0.979; (S. cerevisiae deletion strains, locus YDR150W, strain NUM1, hits give low values) 0.882; (S. cerevisiae deletion strains, locus YEL061C, strain CIN8, hits give low values) 0.997; (S. cerevisiae deletion strains, locus YGR078C, strain PAC10, hits give low values) 0.965. Moreover, the normalized growth reads like this: under setting [1], 0.681 (active); (S. cerevisiae deletion strains, locus YHR087W, strain rtc3, hits give low values) 0.982; (S. cerevisiae deletion strains, locus YJL187C, strain SWE1, hits give low values) 0.967; (S. cerevisiae deletion strains, locus YJR043C, strain POL32, hits give low values) 0.955; (S. cerevisiae deletion strains, locus YJR075W, strain HOC1, hits give low values) 0.945; (S. cerevisiae deletion strains, locus YKL190W, strain CNB1, hits give low values) 0.969. Moreover, the normalized growth was 1.2 (S. cerevisiae deletion strains, locus YLR039C, strain RIC1, hits give low values); 0.989 (S. cerevisiae deletion strains, locus YLR058C, strain SHM2 (second series), hits give low values); 0.812 (S. cerevisiae deletion strains, locus YLR085C, strain ARP6, hits give low values); 1.2 [resistant] (active) (S. cerevisiae deletion strains, locus YLR262C, strain YPT6, hits give low values); 0.968 (S. cerevisiae deletion strains, locus YML094W, strain GIM5, hits give low values); 0.985 (S. cerevisiae deletion strains, locus YMR219W, strain ESC1, hits give low values). Besides, the normalized growth is 0.961 (S. cerevisiae deletion strains, locus YMR263W, strain SAP30, hits give low values); 0.985 (S. cerevisiae deletion strains, locus YNL153C, strain GIM3, hits give low values); 0.957 (S. cerevisiae deletion strains, locus YNL298W, strain CLA4 (second series), hits give low values); 0.986 (S. cerevisiae deletion strains, locus YNL322C, strain KRE1, hits give low values); 0.939 (S. cerevisiae deletion strains, locus YNR030W, strain Alg12, hits give low values); 0.876 (S. cerevisiae deletion strains, locus YPL055C, strain LGE1, hits give low values). Further, the normalized growth reads like this: (S. cerevisiae deletion strains, locus YPL241C, strain CIN2, hits give low values) 0.954; (S. cerevisiae deletion strains, locus YPR135W, strain CTF4, hits give low values) 0.907; (S. cerevisiae strains, strain wild type, hits give low values) 0.984.
